The values that follow come from PubChem BioAssay (NCI).

This is part of a sample that, as a whole, favours compounds with a hit. Of some 83,000 tested, about 20% had one in any assay.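 For each line, cells grew in 96-well plates with the test compound present at a single concentration for 48 hours.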 A number with no mark means an inactive call. Active and inactive are the calls of the source. The calls were made as follows: active = growth percent below 10; inactive = the rest.

Assay in all cases: NCI-60 one-dose screen, 48 h (100 = growth as untreated, 0 = no growth, -100 = all killed)
One assay relates to 786-0 renal. The note with it: 10 µM.
The subject of a further assay is K-562 leukemia. The conditions noted are these: 10 µM.
The subject of the next assay is MALME-3M melanoma. The conditions noted are these: 10 µM.
Another assay deals with RXF 393 renal. The note with it: 10 µM.
A further assay relates to EKVX NSCLC. The note with it: 10 µM.
Another assay has as its system SN12C renal. The conditions noted are these: 10 µM.
Another assay concerns UO-31 renal. The note with it: 10 µM.
The next assay concerns TK-10 renal. The conditions noted are these: 10 µM.
Another assay concerns ACHN renal. The note with it: 10 µM.
The next assay relates to CAKI-1 renal. The conditions noted are these: 10 µM.
In the next assay the test system is CCRF-CEM leukemia. The note with it: 10 µM.
The test system of a further assay is OVCAR-8 ovarian. The note with it: 10 µM.
Another assay relates to OVCAR-5 ovarian. The conditions noted are these: 10 µM.
The test system of another assay is OVCAR-4 ovarian. The conditions noted are these: 10 µM.
For a further assay, the system named is SK-OV-3 ovarian. The note with it: 10 µM.
In another assay the test system is OVCAR-3 ovarian. The conditions noted are these: 10 µM.
The test system of another assay is NCI/ADR-RES ovarian. The note with it: 10 µM.
Another assay deals with BT-549 breast. The note with it: 10 µM.
The next assay has as its system MCF7 breast. The conditions noted are these: 10 µM.
A further assay has as its system MDA-MB-468 breast. The note with it: 10 µM unless noted.

Take `CCC[Se]C(=O)c1ccc(C(=O)[Se]CCC)s1`: the growth is 2.15% (active) with 786-0 renal; 7.32% (active) in the assay on K-562 leukemia; -82.4% (active) with MALME-3M melanoma; -41.3% (active) with RXF 393 renal; -79.7% (active) in the assay on EKVX NSCLC; -75% (active) in the assay on SN12C renal. The growth was -55.5% (active) in the assay with UO-31 renal; -79.8% (active) in the assay with TK-10 renal; -63.3% (active) with ACHN renal; -78.1% (active) in the assay with CAKI-1 renal; 13.6% in the assay with CCRF-CEM leukemia; -51.1% (active) in the assay on OVCAR-8 ovarian. Further, the growth in the assay with OVCAR-5 ovarian is -35.6% (active); in the assay with OVCAR-4 ovarian, 55.6%; in the assay with SK-OV-3 ovarian, -31.1% (active); in the assay on OVCAR-3 ovarian it was -47.6% (active); in the assay with NCI/ADR-RES ovarian, -53.9% (active); with BT-549 breast, -86.4% (active). The growth in the assay on MCF7 breast is -34.6% (active); in the assay with MDA-MB-468 breast it was -80.6% (active).

On to `COc1ccc(OC)c(/C=C/C(=O)c2nc3ccccc3n2Cc2ccc(F)cc2)c1`, for which the growth is -57.7% (active) with 786-0 renal; 0.885% (active) with K-562 leukemia; -36.9% (active) in the assay on MALME-3M melanoma; -52.5% (active) in the assay on RXF 393 renal; -62.1% (active) in the assay on EKVX NSCLC; 4.76% (active) with SN12C renal. The growth in the assay with UO-31 renal was -43.9% (active); in the assay on TK-10 renal, 13.1%; in the assay with ACHN renal, -48.2% (active); in the assay on CAKI-1 renal, 32.2%; with CCRF-CEM leukemia, -18.5% (active); with OVCAR-8 ovarian it was 3.97% (active). The growth is -43% (active) with OVCAR-5 ovarian; 37.9% with OVCAR-4 ovarian; 50.2% with SK-OV-3 ovarian; -12% (active) with OVCAR-3 ovarian; -41.5% (active) in the assay on NCI/ADR-RES ovarian; -58.2% (active) with BT-549 breast. For the same compound, the growth in the assay with MCF7 breast was 2.95% (active); with MDA-MB-468 breast, -57.3% (active).

Take `CC12OOC(C)(OO1)C2CCC(=O)NCCCNc1ccnc2cc(Cl)ccc12` (stereo not given): the growth with 786-0 renal is -12.2% (active); in the assay on K-562 leukemia, 4.06% (active); in the assay with MALME-3M melanoma, -94.6% (active); with RXF 393 renal, 4.73% (active); with EKVX NSCLC it was 85.6%; in the assay on SN12C renal, 91.9%. The growth is -99.4% (active) in the assay on UO-31 renal; 23.4% in the assay on TK-10 renal; -100% (active) in the assay on ACHN renal; -93.3% (active) with CAKI-1 renal; 3.13% (active) in the assay on CCRF-CEM leukemia; 94.9% with OVCAR-8 ovarian. Moreover, the growth with OVCAR-5 ovarian was 84.4%; in the assay on OVCAR-4 ovarian, -42.2% (active); with SK-OV-3 ovarian, 103%; in the assay with OVCAR-3 ovarian, -49.6% (active); in the assay on NCI/ADR-RES ovarian, 99.9%; in the assay on BT-549 breast, 121%. The growth is 58.1% in the assay on MCF7 breast and -52.7% (active) with MDA-MB-468 breast.
